In PubChem BioAssay:

Biological target: Voltage-gated potassium channel subunit beta-2 (Rattus norvegicus) (UniProt P62483)
Assay: KvBeta positive modulators, primary screen, biochemical, NADPH fluorescence (AID 623;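 active = NADPH fluorescence slope more negative than the mean of all samples by about 3 SD, 99.7% confidence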;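 also: fluorescence intensity change per second fitted from 20 to 320 s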)
Settings: Recombinant KvBeta, NADPH fluorescence decrease slope, 10 min; at 10 µM; stronger effect = lower value

Sequence of Voltage-gated potassium channel subunit beta-2 (Rattus norvegicus) (P62483 whole entry, looked up): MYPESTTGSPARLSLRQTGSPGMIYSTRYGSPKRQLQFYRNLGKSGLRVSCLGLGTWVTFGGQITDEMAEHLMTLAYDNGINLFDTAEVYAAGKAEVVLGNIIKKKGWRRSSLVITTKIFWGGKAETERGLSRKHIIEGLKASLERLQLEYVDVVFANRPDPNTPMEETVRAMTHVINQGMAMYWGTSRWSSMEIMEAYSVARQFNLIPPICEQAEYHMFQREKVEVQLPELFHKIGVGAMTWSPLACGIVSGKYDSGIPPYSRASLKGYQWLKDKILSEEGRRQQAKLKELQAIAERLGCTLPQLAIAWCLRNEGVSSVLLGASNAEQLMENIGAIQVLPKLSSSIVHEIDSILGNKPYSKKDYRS

NADPH fluorescence slope, inactive:
O=C(Cn1cnc2c(cnn2-c2ccc(F)cc2)c1=O)N1CCN(c2ccccc2)CC1 -2.6e-06, Cc1ccnc(N2CCN(C(=O)CSc3nc4ccccc4nc3N3CCCCC3)CC2)c1 9.1e-07, Cc1cccc(C)c1NC(=O)c1cc(S(=O)(=O)N2CCOCC2)ccc1F -1e-05, Cc1cc2ccccc2n1CCNC(=O)C1CC1 -3.8e-05, COc1ccc(C)cc1NC(=O)CCN1CCCC1 -3.8e-06, COCCn1nnnc1C(c1ccc(OC)cc1)N1CCN(c2ccccc2F)CC1 (stereo not given) -9.6e-06, CCOc1ccc(NC(=O)CCN2CCN(c3ccccc3)CC2)cc1 -1.2e-05, CC(C)Cc1n[nH]c(=O)[nH]1 -3.9e-05, CC(=O)C1=C(O)C(=O)N(C2CCCCC2)C1c1ccccc1 (stereo not given) -9.9e-06, Cc1nn(-c2ccccc2)c2c1C(O)n1c(nc3ccccc31)S2 (stereo not given) -0.000266

Biological target: Alpha-2C adrenergic receptor (Homo sapiens) (UniProt P18825)
Sequence (P18825 whole entry, looked up): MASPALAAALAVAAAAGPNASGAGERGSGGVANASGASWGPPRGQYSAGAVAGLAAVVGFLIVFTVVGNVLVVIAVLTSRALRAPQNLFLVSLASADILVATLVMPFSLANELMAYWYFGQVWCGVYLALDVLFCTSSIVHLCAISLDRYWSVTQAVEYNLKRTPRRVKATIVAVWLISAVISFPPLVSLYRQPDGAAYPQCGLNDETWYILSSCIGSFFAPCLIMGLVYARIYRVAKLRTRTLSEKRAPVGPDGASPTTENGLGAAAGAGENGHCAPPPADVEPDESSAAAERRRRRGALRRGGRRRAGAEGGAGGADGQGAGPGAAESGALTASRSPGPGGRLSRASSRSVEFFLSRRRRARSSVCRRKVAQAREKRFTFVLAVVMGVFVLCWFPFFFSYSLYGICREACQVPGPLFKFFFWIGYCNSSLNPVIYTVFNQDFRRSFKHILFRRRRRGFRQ
Assay: modulators of alpha2C/GIRK thallium flux, primary screen, cell-based, HEK293 alpha2C/GIRK1/2 (AID 624);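 also: slope of fluorescence ratio to pre-addition baseline per second over 15 to 24 s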
Settings: thallium flux BTC fluorescence, at 10 µM, actives lie on both sides

slope, inactive:
Cc1ccc(-c2nnc(SC(C)C#N)n2N)cc1 (stereo not given) 0.00692, CCOc1ccc2[nH]cc(C(=O)N3CCN(CC)CC3)c(=O)c2c1 0.00496, Cn1nnnc1SCC(=O)N1CCN(c2ccccc2)CC1 0.00625, CC(C)c1nc(N2CCN(C(=O)c3ccco3)CC2)c2c3c(sc2n1)CCCC3 0.00628, CCOc1ccc(OCC)c(NC(=O)CN2CCN(C(=O)c3ccco3)CC2)c1 0.00515, O=C(COC(=O)c1cc(S(=O)(=O)N2CCOCC2)cs1)c1ccccc1 0.00656, Cn1c(=O)c2c(-c3ccncc3)c3c(nc2n(C)c1=O)-c1ccccc1C3=O 0.00591, Nc1c(N2CCCCC2)c(=O)[nH]c(=O)n1-c1ccccc1 0.00376, CC(=O)Nc1ccc(S(=O)(=O)N2CCN(C(=O)CCC3CCCC3)CC2)cc1 0.00522, COc1cccc(C2CC(c3ccccc3)n3ncnc3N2)c1 (stereo not given) 0.00718, CCOc1ccc2oc(-c3ccccc3)c(C(=O)N3CCN(CCO)CC3)c2c1 0.00775, Cc1cc(NCCN2CCOCC2)n2nc(C)c(-c3ccccc3)c2n1 0.00587, COCc1cc(C)nc(Nc2ccc(C)cc2C)c1C#N 0.00615, COc1ccccc1-c1nnc(SCC(=O)N2CC(C)CC(C)C2)o1 (stereo not given) 0.00365, CC(=O)c1cc2c(cc1NC(=O)CN1CCN(C(=O)c3ccco3)CC1)OCO2 0.00807, COc1cccc(C2=NOC(C(=O)Nc3cc(C)nn3-c3ccccc3)C2)c1OC (stereo not given) 0.00584, O=C(O)C1CCCN1c1ncnc2c1oc1ccccc12 (stereo not given) 0.00455, Cc1ccc(OC(=O)CCC(=O)OCCCC(F)(F)C(F)(F)F)cc1 0.00733, O=S(=O)(c1cccc(S(=O)(=O)N2CCC(N3CCCCC3)CC2)c1)N1CCOCC1 0.00684, CNc1ccc(C(O)(C(F)(F)F)C(F)(F)F)cc1C(O)(C(F)(F)F)C(F)(F)F 0.00297, Cc1cc(C)n2nc(SCc3nc4ccccc4[nH]3)nc2n1 0.00609, Cc1cccc(C(=O)N(C)c2nnc(-c3ccncc3)s2)c1 0.0064, CCOC(=O)c1c(C)n(C)c2c(C)cc(O)c(OC(C)=O)c12 0.00417, C=CCOC(=O)C1=C(C)NC(=O)NC1c1cn(-c2ccccc2)nc1-c1cccs1 (stereo not given) 0.00533, CCOc1ccccc1NC(=O)C1CCCN(S(=O)(=O)c2cccc3cccnc23)C1 (stereo not given) 0.00547, CCOc1ccccc1Nc1nnc(SCC(=O)N2CCCC2)s1 0.00607, COC(=O)/C=c1\sc2ncnn2c1=O 0.00688, CN(C)CCNc1oc(-c2ccccc2F)nc1C#N 0.00579, O=C(C1CCN(c2nnc(-n3cccc3)s2)CC1)N1CCN(Cc2ccc3c(c2)OCO3)CC1 0.00596, COc1ccccc1NC(=O)C1(C)Cc2ccccc2C(=O)O1 (stereo not given) 0.00673, O=C(Cn1cnc2c(cnn2-c2ccc(F)cc2)c1=O)N1CCN(c2ccccc2)CC1 0.00638, Cc1ccnc(N2CCN(C(=O)CSc3nc4ccccc4nc3N3CCCCC3)CC2)c1 0.00385, Cc1cccc(C)c1NC(=O)c1cc(S(=O)(=O)N2CCOCC2)ccc1F 0.00325, Cc1cc2ccccc2n1CCNC(=O)C1CC1 0.00596, COc1ccc(C)cc1NC(=O)CCN1CCCC1 0.00559, COCCn1nnnc1C(c1ccc(OC)cc1)N1CCN(c2ccccc2F)CC1 (stereo not given) 0.00546, CCOc1ccc(NC(=O)CCN2CCN(c3ccccc3)CC2)cc1 0.00485, CC(C)Cc1n[nH]c(=O)[nH]1 0.00544, CC(=O)C1=C(O)C(=O)N(C2CCCCC2)C1c1ccccc1 (stereo not given) 0.00562, Cc1nn(-c2ccccc2)c2c1C(O)n1c(nc3ccccc31)S2 (stereo not given) 0.00554
